High-throughput results from PubChem.
EphB4 ephrin blk: EphB4-ephrin-B2 interaction antagonism; 97,000 compounds, 0.15% hits; EphB4 LBD / TNYL-RAW-Alexa532 peptide, fluorescence polarization; P54760; inhibition, % at 7 µM;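 active means inhibition above the screen-wide mean inhibition plus 3 SD, cut at about 15% in these data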
PTPN22 act: LYP (human) phosphatase activation | Q9Y2R2 | recombinant LYP, DiFMUP fluorescence; 0 = plate median, 100 = signal doubled | activation, % at 2 µM | 96,000 compounds, 0.11% hits;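 active means activation at 2 µM above a set limit, the mean plus 5 SD, cut at about 37% in these data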
PTPN22 inh 2: inhibitors of human LYP (PTPN22) phosphatase; Q9Y2R2; 96,000 compounds, 0.21% hits; AID 640; recombinant LYP catalytic domain, DiFMUP fluorescence; inhibition, % at 2 µM;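 active means inhibition at 2 µM at or above a set limit, the screen mean plus 3 SD, cut at about 24% in these data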
sEH inhibitor: blocks human soluble epoxide hydrolase activity. recombinant human sEH enzymatic activity assay. inhibition, % at 2 µM. 91,000 compounds, 0.34% hits. AID 707; in the data active means inhibition above about 80%
Target sequence (P34913 whole entry, looked up): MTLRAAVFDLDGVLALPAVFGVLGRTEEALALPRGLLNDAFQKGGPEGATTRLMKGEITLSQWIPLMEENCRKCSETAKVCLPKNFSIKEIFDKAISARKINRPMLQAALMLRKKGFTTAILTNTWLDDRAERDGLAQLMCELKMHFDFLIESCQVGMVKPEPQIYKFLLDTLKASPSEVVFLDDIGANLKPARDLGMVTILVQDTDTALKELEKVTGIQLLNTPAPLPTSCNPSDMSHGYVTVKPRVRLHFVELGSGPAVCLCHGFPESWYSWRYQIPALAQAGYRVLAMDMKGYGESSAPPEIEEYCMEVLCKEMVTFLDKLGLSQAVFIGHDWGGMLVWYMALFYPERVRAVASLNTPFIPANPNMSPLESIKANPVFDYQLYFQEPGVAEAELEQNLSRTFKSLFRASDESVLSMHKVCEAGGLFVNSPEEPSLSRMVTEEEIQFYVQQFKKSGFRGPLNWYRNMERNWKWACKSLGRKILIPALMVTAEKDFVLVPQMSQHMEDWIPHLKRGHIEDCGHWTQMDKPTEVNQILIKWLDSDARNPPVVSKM
PLAP activator: activators of human placental alkaline phosphatase; P05187; purified PLAP enzyme, luminescent substrate read-out; active compounds read high; activation fold at 20 µM; 96,000 compounds, 1.2% hits; in the data active means activation fold above about 2
sEH act: increases human soluble epoxide hydrolase activity; 91,000 compounds, 0.04% hits; purified human sEH enzymatic activity, activator screen; AID 717; P34913; activation, % at 2 µM; in the data active means activation above about 37%
Hits are given with their value. Shown are actives, neighbours in structure and some others; about 1.6% of the full set was active somewhere.

Screening Cc1ccc(C(=O)NNC(=O)CSc2nnc3c(n2)[nH]c2ccc(F)cc23)cc1 returned EphB4 ephrin blk inactive, PTPN22 act inactive, PTPN22 inh 2 29.6, sEH inhibitor inactive, PLAP activator inactive and sEH act inactive.
O=C(O)C1CC=CCC1C(=O)Nc1ccc2c(c1)OCCO2 (stereo unspecified) was read as EphB4 ephrin blk inactive, PTPN22 act inactive, PTPN22 inh 2 inactive, sEH inhibitor inactive and sEH act inactive.
For Cc1nn(Cc2ccccc2Cl)c(C)c1NC(=O)NC12CC3CC(CC(C3)C1)C2 the results were EphB4 ephrin blk inactive, PTPN22 act inactive, PTPN22 inh 2 inactive, sEH inhibitor 91.0, PLAP activator 2 and sEH act inactive.
For CCC(=C(c1ccc(OC)cc1)c1ccc(OC)cc1)c1cn(CC(O)CN2CCN(C)CC2)c2ccccc12 (stereo unspecified) the results were EphB4 ephrin blk inactive, PTPN22 act inactive, PTPN22 inh 2 inactive, sEH inhibitor inactive, PLAP activator inactive and sEH act inactive.
Screening COc1cccc(C(C#N)N2CCOCC2)c1 (stereo unspecified) returned EphB4 ephrin blk 22.4, PTPN22 act inactive, PTPN22 inh 2 inactive, sEH inhibitor inactive, PLAP activator inactive and sEH act inactive.
`Cc1nc(SCC(=O)NCCc2ccccc2)nc(C)c1C` gave EphB4 ephrin blk inactive, PTPN22 act inactive, PTPN22 inh 2 inactive, sEH inhibitor inactive, PLAP activator inactive and sEH act inactive.
For Cc1cccc(CSc2nc(N)c(C#N)c(-c3cccs3)c2C#N)c1 the results were EphB4 ephrin blk 17.1, PTPN22 act inactive, PTPN22 inh 2 inactive, sEH inhibitor inactive and sEH act inactive.
`Cc1ccc(Cl)cc1N1CCN(C(=O)Cc2cn(C)c3ccccc23)CC1` gave EphB4 ephrin blk inactive, PTPN22 act inactive, PTPN22 inh 2 inactive, sEH inhibitor inactive, PLAP activator 2 and sEH act inactive.
COc1ccc(N/C=C/C(=O)c2ccc(C)cc2)c([N+](=O)[O-])c1 was read as EphB4 ephrin blk inactive, PTPN22 act inactive, PTPN22 inh 2 inactive, sEH inhibitor inactive and sEH act inactive.
`COC(=O)C(O)(CC(=O)Nc1ccccc1OC)C(F)(F)F` (stereo unspecified) gave EphB4 ephrin blk inactive, PTPN22 act inactive, PTPN22 inh 2 inactive, sEH inhibitor inactive and sEH act inactive.
Screening O=C1Nc2ccccc2OC1CC(=O)N1CCN(c2cccc(C(F)(F)F)c2)CC1 (stereo unspecified) returned EphB4 ephrin blk inactive, PTPN22 act inactive, PTPN22 inh 2 inactive, sEH inhibitor inactive, PLAP activator inactive and sEH act inactive.
Screening COc1cnc(N(C)C)nc1Sc1ccc(Cl)cc1 returned EphB4 ephrin blk inactive, PTPN22 act inactive, PTPN22 inh 2 inactive, sEH inhibitor inactive, PLAP activator inactive and sEH act inactive.
`CCCCc1ccc(NC(=O)c2c(C)noc2C)cc1` gave EphB4 ephrin blk inactive, PTPN22 act inactive, PTPN22 inh 2 inactive, sEH inhibitor inactive, PLAP activator 2 and sEH act inactive.
Screening N#Cc1ccc(NC(=O)C2CC(c3ccc(F)cc3)=NO2)cc1 (stereo unspecified) returned EphB4 ephrin blk inactive, PTPN22 act inactive, PTPN22 inh 2 inactive, sEH inhibitor inactive, PLAP activator inactive and sEH act inactive.
For N#CCCCSC1=C(C#N)C(c2ccccc2Cl)CC(=O)N1 (stereo unspecified) the results were PLAP activator inactive.
COCc1cc(C)nc(Nc2ccccc2C)c1C#N was read as EphB4 ephrin blk inactive, PTPN22 act inactive, PTPN22 inh 2 26.0, sEH inhibitor inactive, PLAP activator inactive and sEH act inactive.
O=C(CSc1nnc2scc(-c3ccccc3)n12)Nc1nsc(-c2ccc(Cl)cc2)n1 was read as EphB4 ephrin blk inactive, PTPN22 act inactive, PTPN22 inh 2 26.0, sEH inhibitor inactive and sEH act inactive.
Screening CC(C)C12CN3CC(C(C)C)(CN(C1)C3c1ccccc1)C2O (stereo unspecified) returned EphB4 ephrin blk inactive, PTPN22 act inactive, PTPN22 inh 2 inactive, sEH inhibitor inactive, PLAP activator inactive and sEH act 38.8.
Screening CCOC(=O)c1sc2ncn(/N=C/c3cccnc3)c(=O)c2c1C returned EphB4 ephrin blk inactive, PTPN22 act inactive, PTPN22 inh 2 inactive, sEH inhibitor inactive, PLAP activator 2.1 and sEH act inactive.
Cc1ccc(CCNC(=O)C2CCCN(S(=O)(=O)c3cccc4nsnc34)C2)cc1 (stereo unspecified) was read as EphB4 ephrin blk inactive, PTPN22 act inactive, PTPN22 inh 2 inactive, sEH inhibitor 83.0, PLAP activator inactive and sEH act inactive.
For CCOc1ccc(C(CCc2ccccc2)NC(=O)c2ccccc2F)cc1OCC (stereo unspecified) the results were EphB4 ephrin blk 18.4, PTPN22 act inactive, PTPN22 inh 2 inactive, sEH inhibitor inactive, PLAP activator inactive and sEH act inactive.
For O=C(O)c1ccc(OCC(O)Cn2cnc3ccccc32)cc1 (stereo unspecified) the results were EphB4 ephrin blk inactive, PTPN22 act inactive, PTPN22 inh 2 inactive, sEH inhibitor inactive, PLAP activator inactive and sEH act inactive.
For Cc1noc(C)c1COc1ccc(C(=O)OCC(=O)NC2CCCCC2C)cc1 (stereo unspecified) the results were EphB4 ephrin blk inactive, PTPN22 act inactive, PTPN22 inh 2 inactive, sEH inhibitor inactive, PLAP activator inactive and sEH act inactive.
O=C(NNC(=O)C1CCCCC1)C(=O)NC1CCCCC1 was read as EphB4 ephrin blk 16.1, PTPN22 act inactive, PTPN22 inh 2 inactive, sEH inhibitor inactive, PLAP activator inactive and sEH act inactive.
For O=C(Cn1cccc1C(=O)c1ccccc1)NCc1ccccn1 the results were EphB4 ephrin blk inactive, PTPN22 act inactive, PTPN22 inh 2 inactive, sEH inhibitor inactive, PLAP activator inactive and sEH act inactive.
`Cc1ccnc(SCCn2c(N3CCCCC3)nc3c2c(=O)n(C)c(=O)n3C)n1` gave EphB4 ephrin blk 19.6, PTPN22 act inactive, PTPN22 inh 2 inactive, sEH inhibitor inactive, PLAP activator inactive and sEH act inactive.
`COc1cccc(C(=O)/C=C/Nc2cc(C)ccc2O)c1` gave EphB4 ephrin blk inactive, PTPN22 act inactive, PTPN22 inh 2 inactive, sEH inhibitor inactive, PLAP activator 2.9 and sEH act inactive.
COc1ccc2[nH]c(=O)c(CN(C(=O)c3ccccn3)C3CCCCC3)cc2c1 was read as EphB4 ephrin blk inactive, PTPN22 act inactive, PTPN22 inh 2 inactive, sEH inhibitor inactive, PLAP activator inactive and sEH act inactive.
For CCOC(=O)CSCC(NC(=O)OC(C)(C)C)C(=O)OCC (stereo unspecified) the results were EphB4 ephrin blk inactive, PTPN22 act inactive, PTPN22 inh 2 inactive, sEH inhibitor inactive, PLAP activator inactive and sEH act inactive.
